# Bioassay records: PubChem, National Center for Advancing Translational Sciences (NCATS)
# VACV mCherry inh: vaccinia inhibition (mCherry reporter); Vaccinia virus mCherry reporter infection, fluorescence; Potency, µM (top dose mostly 36.5 µM), without a hit: at the top dose activity change, negative = inhibition, most hits filed as inhibitors; hit rate 0.63% among 310,000; calls by dose curve; tested in A549 cells; note: potency is the fitted concentration of half-maximal effect; nearly all actives have a fitted effect of over 35% in size
# FBPA Giardia inh: Giardia lamblia aldolase inhibition | Potency, µM (titrated, usually from 59.6 µM), inactives show at the top dose activity, negative = inhibition, most hits filed as inhibitors | purified Giardia FBPA | hit rate 0.71% among 290,000 | AID 2451; note: potency is the fitted concentration of half-maximal effect; nearly all actives have a fitted effect of over 55% in size
# Target sequence (A8B2U2 whole entry, looked up): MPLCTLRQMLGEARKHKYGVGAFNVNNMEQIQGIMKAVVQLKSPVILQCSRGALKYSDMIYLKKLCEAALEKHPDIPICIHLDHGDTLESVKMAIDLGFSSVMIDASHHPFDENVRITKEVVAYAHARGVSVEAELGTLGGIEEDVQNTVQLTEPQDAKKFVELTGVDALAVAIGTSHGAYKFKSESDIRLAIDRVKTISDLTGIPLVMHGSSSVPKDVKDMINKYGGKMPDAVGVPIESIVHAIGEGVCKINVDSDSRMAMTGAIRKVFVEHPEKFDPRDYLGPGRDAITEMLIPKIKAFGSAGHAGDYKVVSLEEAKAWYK
#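 40 nM FBPA preincubated 10 min at RT with compound (up to 57.5 uM final), then substrate plus GAPDH/TPI/NAD/arsenate coupling and diaphorase/resazurin added. Fluorescence read after 20 min at RT, 525/598 nm.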
# FMDV inh: antivirals against foot and mouth disease virus | hit rate 1.2% among 410,000 | FMDV antiviral cell-based qHTS | Potency, µM (series often up to 57.9 µM), for inactives: at the highest dose activity change, negative = inhibition, usual class: inhibitors; calls by dose curve; tested in HEK293T cells; note: read-out not given here; potency is the fitted concentration of half-maximal effect; nearly all actives have a fitted effect of over 45% in size
# Vaccinia Venus: inhibitors of vaccinia virus (Venus reporter) | Vaccinia virus Venus reporter expression, fluorescence | Potency, µM (doses to about 36.5 µM), inactives show at the top dose activity change, negative = inhibition, actives largely listed as inhibitors | hit rate 0.46% among 330,000 | AID 720580; calls by dose curve; tested in A549 cells; note: potency is the fitted concentration of half-maximal effect; nearly all actives have a fitted effect of over 30% in size
# HCV inhibitor: inhibitors of hepatitis C virus infection. Potency, µM (series often up to 41.8 µM), inactives show top-dose activity change, negative = inhibition, usual class: inhibitors. hit rate 3.4% among 340,000. Huh7.5.1 HCVcc-Cre infection, luciferase reporter, 44 h; note: potency is the fitted concentration of half-maximal effect
#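 After 44 h co-culture of compound, cells and HCVcc-Cre (~0.5 moi), substrate is added for 15 min at room temperature and luciferase measured over 15 sec. Cells were seeded at 1,000/well and pre-cultured 4 h.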
# HCMV inh: blocks human cytomegalovirus replication; HFF cells, HCMV-luciferase reporter, 72 h; hits give low values; activity change, negative = inhibition, % at 57.5 µM; hit rate 4.5% among 410,000; in the data active = activity change below about -60%; inconclusive = no clear call, values can overlap the other calls; inactive = above about -39%
#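 Luciferase read-out from HCMV-luciferase-infected HFFs (MOI 1 PFU/cell) 72 h post infection at 37C; compounds added after 16 h cell attachment; activity normalized between buffer-only basal and Salinomycin (10uM) inhibitor controls.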
# * = called active by the depositor; i = inactive; ? = inconclusive; · = no result given; + = active, no number; ! = a repeat was not active; [ ] = another dose, or the depositor's remark. Sampled rows, rich in hits. Any-hit rate of the full collection: about 7.5%. Unless noted, calls come from the whole dose curve; as a rule, active = well fitted curve in the direction sought with a large enough effect; inconclusive = small, poorly fitted or top-dose-only effect, or another doubt; inactive = no such curve, though single readings can be large; an effect the other way counts as inactive or inconclusive. % is set by controls: 0 for no effect and ±100 for the full control effect.
SMILES,VACV mCherry inh,FBPA Giardia inh,FMDV inh,Vaccinia Venus,HCV inhibitor,HCMV inh
CC(C)(C)C1CCC(OC(=O)C[N+]2(C)CCCCC2)CC1 (stereo not given),i,-3%,-22%,-5%,-10%,-62*
C=CCN(CC=C)C(=S)Nc1ccc2nsnc2c1,?,10µM*,17%,-4%,2%,-4
O=C(Oc1ccccc1C(=S)N1CCOCC1)c1cccc([N+](=O)[O-])c1,i,2%,-1%,-10%,-14%,-5
CCN(Cc1ccccc1)C(=O)COC(=O)c1cnc(C)cn1,·,1%,-2%,·,9%,-23
COc1ccc(S(=O)(=O)NC2CCCC2)cc1Br,-25%,22%,41%,-11%,9%,3
C[C@](N)(Cc1ccc(O)c(O)c1)C(=O)O,-5%,18µM*!,-5%,-9%,1%[8.37 µM],-19
O=C(Cc1ccc(Cl)cc1)NC(=S)Nc1ccccc1N1CCOCC1,-11%,0%,-8%,-9%,?,6
Cc1ncc(S(=O)(=O)c2ccccc2)c(-c2ccccc2)n1,-14%,-7%,-18%,-2%,16%,-18
CCc1cccc(CC)c1NC(=O)CN1CCN(S(=O)(=O)c2ccccc2)CC1,-3%,2%,0%,-13%,?,-15
O=c1cc(-c2ccc(O)c(O)c2)oc2ccc3ccccc3c12,-25%,·,6.3µM*,-23%,?,-5
Cc1oc2ccc(O)cc2c1C(=O)c1ccc(Cl)cc1,?,-25%,28%,?,?,11
COc1cc2c(cc1OC)[C@@H]1CC(=O)[C@@H](CC(C)C)CN1CC2,·,-2%,8%,·,·,·
COc1cccc(C2c3cc4c(cc3OC(NNC(N)=O)C2C)OCO4)c1O (stereo not given),?,·,-18%,?,-4%,-73*
CCc1ccc(NC(=O)c2ccc(F)c(S(=O)(=O)NCCc3ccc(OC)c(OC)c3)c2)cc1,?,·,?,?,·,-83*
Cc1ccccc1N=Nc1c(C)[nH]n(C(N)=S)c1=O,-26%,15%,10%,-15%,25%,-36
COCCCn1c(=N)c(S(=O)(=O)c2ccccc2)cc2c(=O)n3cccc(C)c3nc21,-8%,·,-2%,-3%,·,-8
O=C(NCc1ccco1)c1nc2c(nnn2Cc2ccccc2Cl)c(=O)[nH]1,13µM*,-4%,·,11µM*,?,-98*
CN1C(C(=O)Nc2cccc(O)c2)=CC(c2ccco2)=NS1(=O)=O,-16%,3%,-27%,-6%,-15%,-63*!
Cc1cccc2nc(C(=O)Nc3cccc(C(=O)NC4CC4)c3)cn12,·,·,27%,·,-29%,0
COC(=O)c1ccc(/C=C(\C#N)C(=O)NC(C)c2ccccc2)cc1 (stereo not given),·,6%,?,·,11µM*,-95*
COc1ccccc1OCC(=O)Nc1ccc(NC(=O)COc2ccccc2OC)cc1,-1%,·,-25%,-19%,?,30
CCOc1ccc(NC(=O)c2cc(F)c(F)cc2Cl)cc1OCC,-18%,0%,1%,-3%,-23%,-98*
COc1ccccc1NS(=O)(=O)c1ccc2oc(SCC(=O)N3CCNC3=O)nc2c1,·,·,-27%,·,?,-11
C/C(=N\NC(=O)c1ccc(NS(=O)(=O)c2cccs2)cc1)c1ccc(C(C)(C)C)cc1,-9%,-8%,-21%,-8%,7.1µM*,15
Clc1nc(-c2ccccc2)c2ccccc2n1,-12%,-1%,-13%,-5%,5%,39
SMILES,VACV mCherry inh,FBPA Giardia inh,FMDV inh,Vaccinia Venus,HCV inhibitor,HCMV inh
Cc1cc(C)c2sc(NC(=O)c3ccc([N+](=O)[O-])o3)nc2c1,?,?,-18%,11µM*,-15%,38
COn1c(C)c(C)c2c3nonc3ccc21,-14%,?,-3%,-8%,?,-65*
CCC[C@H]1CN(c2ccccc2)C(=O)[C@@H]1CC(=O)NC,-23%,·,-17%,-14%,·,-12
Cc1ccc(Cn2c(C)c(C(=O)NCc3cccc(C(F)(F)F)c3)sc2=O)cc1,12%,·,-13%,-16%,·,-16
COc1cccc2cc(C(=O)NCc3ccco3)c(=Nc3ccc(C(=O)O)cc3)oc12,7.9µM*,7%,·,10µM*,13%,-78*
O=C(C1CCCN(S(=O)(=O)Cc2ccccc2)C1)N1CCC(Cc2ccccc2)CC1 (stereo not given),·,-5%,40µM*,·,?,-5
CCc1ccccc1N1CSC2=C(C#N)C(c3cc(OC)c(OC)cc3OC)CC(=O)N2C1 (stereo not given),·,4.5µM*,17%,·,?,8
O=C(CC[C@H]1O[C@@H](n2cnc3c(NC(=O)c4ccccc4)ncnc32)[C@H](O)[C@@H]1O)NCc1cccc2ccccc12,13%,·,-16%,9%,·,-64*
CCOc1ccccc1NC(=O)c1cc(SC)ccc1Cl,-12%,-3%,-5%,-28%,22µM*,-27
CC(=O)Nc1ccc(NC(=O)CSc2nnc(N)n2-c2ccccc2)cc1,i,·,-8%,-17%,6%,-11
Cc1cccc(OCC(=O)Nc2ccc(N3CCN(C(=O)c4ccco4)CC3)cc2)c1,?,-2%,16µM*,?,?,-68*
Cc1onc(-c2ccccc2)c1C(=O)Nc1ccc(NC(=O)c2c(-c3ccccc3)noc2C)cc1,·,·,-17%,·,-19%,-5
NC(=O)c1ccsc1NC(=O)COC(=O)Cc1cccc2ccccc12,-13%[1.46 µM],-11%,32µM*,?,?,-26
CCS(=O)(=O)C(=C1Nc2ccccc2N1)S(=O)(=O)CC,·,0%,-25%,-4%,-14%,-98*
CC(C)CNc1nc(NC(C)(C)C)nc(Oc2ccc(=O)n(-c3ccccc3)n2)n1,-8%,·,-22%,-10%,·,28
